# tim10-1 inh: growth inhibitors of tim10-1 mutant yeast, primary screen, luminescence, uHTS. S. cerevisiae tim10-1 ts strain growth, BacTiter-Glo, 24 h. inhibition, % at 20 µM. 330,000 tested, 2.2% active. AID 463190, 2010;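 active means inhibition of at least 40%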;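 further: mutant grown at 25 °C; 0% = DMSO wells with yeast and 100% = wells holding no yeast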
# tim23-1 inh: growth inhibitors of tim23-1 mutant yeast, primary screen, luminescence, uHTS. inhibition, % at 20 µM. 330,000 tested, 1.3% active. S. cerevisiae tim23-1 growth, BacTiter-Glo luminescence, 24 h. AID 463212, 2010;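 active means growth inhibition of the mutant yeast at or above 50%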;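 further: temperature-sensitive mutant grown at 25 °C; plate controls were DMSO-treated mutant yeast for no effect and medium wells lacking yeast for full effect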
# PfHsp90 set2: growth inhibition of PfHsp90-expressing yeast, primary screen, antimalarial PfHsp90 inhibitor project, S. cerevisiae, BacTiter-Glo luminescence, single point, set 2. BacTiter-Glo ATP, 48 h; yeast lacking PDR1 and PDR3 efflux regulators. inhibition, % at 9.4 µM. 310,000 tested, 0.32% active;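 active means every replicate shows inhibition above about 80%, whatever the replicate mean, limit read from the data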;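 further: 0% = DMSO neutral controls and 100% = 20 µM radicicol positive controls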
# NALP3 yeast inh: NALP3 inflammasome inhibitors in reconstituted yeast, primary screen, luminescence, uHTS | inhibition, % at 10 µM | 330,000 tested, 0.39% active | Yeast reconstituted NLRP3/ASC/caspase-1, beta-gal luminescence, 24 h;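 active means inhibition of 50% or more; inactive means inhibition below 50%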;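 further: plate controls were induced DMSO wells for no effect and uninduced yeast grown without galactose for full effect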
# NALP1 inh: NALP1 inflammasome inhibitors in reconstituted yeast, colorimetric, S. cerevisiae, triplicate retest. inhibition, % at 10 µM. AID 2071, 2009. S. cerevisiae NALP1/ASC/caspase-1 growth, X-gal OD620, 72 h. 280,000 tested, 0.61% active; in the data active means inhibition mostly above about 24%, no sharp cut-off; inactive means mostly below about 32%
# TIM10 inh: growth inhibitors of isogenic TIM10 control yeast, primary screen, counter-screen for tim10-1 yeast inhibitor project, luminescence, uHTS; S. cerevisiae TIM10 strain growth, BacTiter-Glo luminescence, 24 h; inhibition, % at 10 µM; 330,000 tested, 1.4% active;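 active means inhibition of 40% or more at the single tested concentration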;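 further: wild-type TIM10 isogenic control strain grown at permissive 25 °C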
# tim10-1 confirm: growth inhibitors of tim10-1 mutant yeast, confirmation, single concentration, luminescence, S. cerevisiae; S. cerevisiae tim10-1 ts strain growth, BacTiter-Glo, 24 h; 7,400 tested, 56% active; inhibition, % at 20 µM; shares compounds with tim10-1 inh;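 active means inhibition of yeast growth at or above a set limit in either of two repeat tests at 20 µM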;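 further: tim10-1 mutant grown at permissive 25 °C to find synthetic lethal compounds; 0% = DMSO yeast wells and 100% = medium wells without yeast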
# * marks the source's active call; other numbers are inactive results; x = no result given. A selection: hits, their analogues and other compounds. The true share with any hit is near 4.1%.
SMILES,tim10-1 inh,tim23-1 inh,PfHsp90 set2,NALP3 yeast inh,NALP1 inh,TIM10 inh,tim10-1 confirm
CCCCC(=O)NC(=S)Nc1ccc(NC(=O)C(C)C)c(OC)c1,43*,31,8,-9,19,17,21
COCCN1CN(S(=O)(=O)c2cccc(Cl)c2)c2nc3ccccc3nc21,45*,39,-36,9,0,19,10
COc1cc2c(cc1OC)C1=NC(=O)CN1C(SCc1ccccc1C)=N2,41*,24,13,8,12,13,24
CC1CCCC(C)N1C(=O)c1cc(-c2ccco2)on1 (stereo not drawn),4,11,6,3,4,17,x
COC(=O)c1sc(NC(=O)c2ccc(Cn3cc(Cl)cn3)o2)c(C#N)c1C,44*,20,-17,5,23,13,30*
Cc1cc(C)cc(N=Cc2c(O)c3ccccc3oc2=O)c1,8,9,-79,1,4,9,x
c1ccc(CCc2nc(-c3ccccc3)no2)cc1,20,15,10,23,9,7,x
CC1CCN(S(=O)(=O)c2ccc3ccccc3c2)CC1,44*,34,-10,6,6,-1,31*
[O-][N+]1=c2ccc(Nc3ccccc3)cc2=NC12CCCCC2,x,x,-2,x,28,x,x
Cc1cccc(C)c1NC(=S)N(Cc1ccccc1)Cc1cccs1,42*,34,-39,8,-1,24,39*
O=C(N/N=C/c1ccc(O)c2ncccc12)c1cccc(Br)c1,52*,15,104*,-56,5,10,19
CC1CCCCN1C(=O)COC(=O)c1cc(Cl)c2c(c1)OCO2 (stereo not drawn),-3,18,-25,27,x,4,x
COc1ccc(C)cc1S(=O)(=O)N(CC(=O)NC1CCCC1)c1ccc(F)cc1,7,23,-3,10,21,13,x
CC(C)c1ccc(NS(=O)(=O)c2ccc(-n3cccn3)cc2)cc1,45*,30,-4,-2,11,11,8
O=C(COC(=O)c1ccc(Cl)c(S(=O)(=O)N2CCOCC2)c1)NCc1ccco1,1,13,16,13,x,1,x
COC(=O)CCC(=O)c1ccc(OC)c(Cl)c1,-37,-10,x,10,x,-20,x
COc1cccc(-c2nc(CS(=O)(=O)CC(=O)Nc3cc(OC)ccc3OC)c(C)o2)c1,-6,11,12,-2,21,17,x
C=CCc1cccc(CNc2nc3ccccc3n2C(C)C)c1O,43*,27,18,16,-42,37,34*
N#CCSc1nc2c(c(C3CC=CCC3)c1C#N)CCC2 (stereo not drawn),47*,31,-17,29,40,6,35*
O=C(N/N=C/c1cccnc1)c1cc2ccccc2o1,2,9,9,5,45,22,x
Cc1cc(C(=O)N2CCN(c3ccc(F)cc3)CC2)on1,7,12,2,-3,5,3,x
CC(=O)Nc1nc2ccccc2n1Cc1ccccc1C,46*,18,-20,-8,-2,13,27
CC(C)Cn1cnc2c(SCCc3ccccc3)nc(N)nc21,x,x,1,x,x,x,x
O=C(NC1CCCCCC1)c1ccc[nH]c1=S,44*,7,1,3,-7,16,30
CCOC(=O)c1ccc(NC(=S)NCCc2ccccc2)cc1,41*,46,-21,37,2,36,20

# Screening data as filed in PubChem.
